Laboratory results taken from ChEMBL document CHEMBL3988442, “University of Dundee, Small-Polar-MMV Screening Library” (2021).
The whole screen tested about 53,000 compounds, of which about 900 (1.7%) showed an effect of 50% or more. For the sample, strong results were picked, then their nearest neighbours and some compounds at random.

What follows are compounds tested on Mycobacterium tuberculosis (assay: Cornell - Phenotypic assay to identify agents that inhibit growth of Mycobacterium tuberculosis). Details: 10 mM as filed; unlikely as a test dose.
Format: functional
Set-up: scale not given: direction of the effect not stated beside the values
With `CCOc1cccc2c1OCC(C(=O)NS(=O)(=O)Cc1ccccc1)=C2` the “Percent Effect” value was 106.8%.
`Cc1cc(S(=O)(=O)N2CCCc3cc(Br)ccc32)sc1C(=O)O` was tested, and the “Percent Effect” value was 32.41%.
`CCCN1CCC(c2nc3ccc(-c4ccncc4)cn3n2)CC1.O=C(O)C(F)(F)F.O=C(O)C(F)(F)F` was tested, and the “Percent Effect” value was -17.17%.
For `COc1c(C2CCCN2C(=O)c2cncnc2C)c(C)nn1C` (configuration not stated), the “Percent Effect” value was -27.58%.
In the case of `O=C(c1cc(-c2ccco2)cs1)N1CCCC1`, the “Percent Effect” value is reported as 81.62%.
With `CC(C)CCc1n[nH]c(C(=O)O)c1I` the “Percent Effect” value was 42.63%.
`O=C(COCC1CC1)Nc1cc(-c2ccc(Br)s2)n[nH]1` was tested, and the “Percent Effect” value was 108.2%.
With `CN1CCC(NC(=O)Nc2ccc(F)c(Br)c2)C1=O` (configuration not stated) the “Percent Effect” value was -9.143%.
With `CC(=O)c1ccn(CC(=O)Nc2nn(CC3CC3)c3ccccc23)n1` the “Percent Effect” value was 23.92%.
`CN(C)c1ccc(C2CCN(c3cnccn3)CC2)nc1` was tested, and the “Percent Effect” value was 63.52%.
With `COc1ccc(N(c2ccccc2)c2ccc(C(=O)O)s2)cc1` the “Percent Effect” value was 73.26%.
`Cc1noc(C)c1NC(=O)CCn1cc(Br)ccc1=O` was tested, and the “Percent Effect” value was 22.38%.
For `CN(Cc1ccco1)[C@@H]1CN(Cc2cccs2)C[C@@H]2CCCO[C@@H]21.O=C(O)C(F)(F)F.O=C(O)C(F)(F)F`, the “Percent Effect” value was 3.22%.
`CCN(Cc1ccc2c(c1)OCCO2)S(=O)(=O)N(C)C(C)C` was tested, and the “Percent Effect” value was 54.92%.
In the case of `c1cnc(Nc2ccc(C3CCCCN3Cc3ccncc3)cn2)nc1` (configuration not stated), the “Percent Effect” value is reported as 63.94%.
In the case of `Br.Cc1ccccc1OC1CCN(CC(=O)Nc2cnn(C)c2C)CC1`, the “Percent Effect” value is reported as 6.171%.
`CCS(=O)(=O)N1CCC2(CC1)CN(CC1CCOC1)c1ccccc12.O=C(O)C(F)(F)F` (configuration not stated) was tested, and the “Percent Effect” value was -6.416%.
`COC(=O)C(NC(=O)COC1CCCC1)c1cc(F)ccc1F` (configuration not stated) was tested, and the “Percent Effect” value was 63.8%.
In the case of `Cc1cc(NCCCNc2cccnc2)n2nc(C)c(C)c2n1`, the “Percent Effect” value is reported as 31.25%.
`CC(C)n1cnnc1Cn1ccc2ncccc2c1=O` was tested, and the “Percent Effect” value was -16.96%.
With `CC(C)CN1C(=O)CC(N2CCN(c3ccc(F)cc3)CC2)C1=O` (configuration not stated) the “Percent Effect” value was 12.43%.
In the case of `O=C(c1cc(C2CC2)[nH]n1)N1CCN(Cc2ccsc2)CC1`, the “Percent Effect” value is reported as 6.464%.
For `Cc1cccc(OCC(O)CNCc2c(C)nn(C)c2N(C)C)c1` (configuration not stated), the “Percent Effect” value was 33.74%.
`CNC(=O)CN1CCN(C(=O)Nc2ccc(Cl)cc2F)CC1` was tested, and the “Percent Effect” value was -7.252%.
With `CCn1cncc1CN1CCc2nc3sccc3c(=O)n2CC1` the “Percent Effect” value was 47.13%.
With `O=C(CC1CC1)N1CCN(Cc2ccncc2)c2ncccc2C1.O=C(O)C(F)(F)F.O=C(O)C(F)(F)F` the “Percent Effect” value was 7.793%.
With `CC(C)n1nc(CN2CCCC2)c2c1CN(CC1CC1)CC2.O=C(O)C(F)(F)F.O=C(O)C(F)(F)F` the “Percent Effect” value was 3.423%.
With `CCCC(NC(=O)c1occc1C)c1nnn[nH]1` (configuration not stated) the “Percent Effect” value was -83.42%.
For `CCc1cc(O)n2nc(C3CCN(C(=O)c4ccccn4)CC3)cc2n1`, the “Percent Effect” value was 37.19%.
With `CCc1oc(C(=O)N(C)Cc2ccncc2)cc1CN(CC)CC` the “Percent Effect” value was 3.07%.
With `CN(CCc1ccncc1)c1cnn(C)c(=O)c1Br` the “Percent Effect” value was -2.68%.
`CC(Cn1cccn1)NCc1csc2c1CCCC2` (configuration not stated) was tested, and the “Percent Effect” value was -0.7044%.
